Molecules are shown by their SMILES. Active and inactive are the calls of the source. Unless noted, how the calls were made is not given here.

The text below walks through data of PubChem BioAssay.

For assay [1], the system named is Wnt5a (protein binding on small-molecule microarray). Put plainly: Wnt5a binders on small-molecule microarray, primary screen, biophysical, 635/667 nm fluorescence (AID 1142).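 Further: fluorescence read at 667 nm with signal to noise per printed feature.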 The following applies: 635 nm fluorescence, higher = more signal.
Assay [2] is described as follows: cell viability in Huh7 cells, primary screen, cytotoxicity control for HCV replication inhibitor project, CellTiter-Glo luminescence, basal, 48 h (AID 1143).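 Further: Huh7 hepatoma cells carrying a hepatitis C replication reporter with no stimulus; test concentration not given here.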 The settings on record: Huh7 HCV replicon, higher = more signal, called active from +8 up or from −8 down.
The nature of assay [3]: P. aeruginosa biofilm formation inhibitors, primary screen, PAO1 strain, BacTiter-Glo luminescence, LB-PBS (AID 1144). The following applies: 12 h, higher = more signal.
A short description of assay [4]: CREB reporter modulators without forskolin, primary screen, cell-based, PC12, CRE-LacZ reporter, unstimulated (AID 1145). The following applies: no forskolin, luminescence, 4.5 h, higher = more signal, called active from +8 up or from −8 down.
Assay [5] is described as follows: CREB reporter modulators under forskolin, primary screen, cell-based, PC12, CRE-LacZ reporter, forskolin-stimulated (AID 1146).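 Further: PC12 cells with 6xCRE LacZ reporter stimulated by forskolin 10 µM; beta-galactosidase reporter signal reflecting CREB driven transcription.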 The following applies: luminescence, 4.5 h, higher = more signal, called active from +8 up or from −8 down.
Assay [6] addresses Streptavidin (Streptomyces avidinii) (UniProt P22629). Put plainly: streptavidin binders on small-molecule microarray, primary screen, artefact control for SMM compound annotation, biophysical, 635/667 nm fluorescence (AID 1147).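 Further: signal reflects streptavidin binding to arrayed compounds as a control protein.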 The settings on record: streptavidin binding, higher = more signal.
The nature of assay [7]: small-molecule binders of probe aInhba, primary screen, biochemical, small-molecule microarray, 635/667 nm fluorescence (AID 1148).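 Further: score merges 667nm spot fluorescence with signal-to-noise for antibody binding to printed compounds.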 The following applies: higher = more signal.
Assay [8] concerns the target Torsin-1A (Homo sapiens) (UniProt O14656). Kind of assay: torsin A binders from cell lysate, primary screen, small-molecule microarray, wild-type, 635/667 nm (AID 1149). The following applies: COS7 hTOR1A-WT lysate, 635 nm fluorescence, higher = more signal.
For assay [9] the target is unchanged. Put plainly: small-molecule binders of mutant TOR1A in lysate, primary screen, cell lysate, small-molecule microarray, COS7 lysate, 635/667 nm fluorescence (AID 1150).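 Further: score pools 667 nm emission and signal to noise measuring lysate protein binding.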 The settings on record: COS7 hTOR1A mutant lysate, 635 nm fluorescence, higher = more signal.
Assay [10] deals with Sonic hedgehog protein (Shh). Kind of assay: small-molecule binders of Shh protein, primary screen, biochemical, small-molecule microarray, 635/667 nm fluorescence (AID 1151).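 Further: Shh protein binding to compounds spotted on small-molecule microarray slides; score combines spot fluorescence intensity with signal-to-noise across triplicate slides.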 The settings on record: small-molecule microarray binding, 635 nm fluorescence; higher = more signal.
Assay [11] in a line: E. coli DRC41 culture turbidity changes, primary screen, E. coli filamentation inducer project, strain DRC41, OD650, 48 h (AID 1152).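 Further: E. coli MC1000 strain DRC41 lacking acrAB efflux pump and sulA.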 The following applies: E. coli DRC41 (acrAB sulA), higher = more signal, called active from +8 up or from −8 down.
The nature of assay [12]: small-molecule binders of probe aLefty1, primary screen, biochemical, small-molecule microarray, 635/667 nm fluorescence (AID 1153).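 Further: score merges spot fluorescence with signal-to-noise ratio from the scanned slide images.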 The following applies: higher = more signal.
A short description of assay [13]: PSAC antagonists in infected red cells, primary screen, cell-based, P. falciparum Indochina, OD700, 1 h (AID 1154). The following applies: P. falciparum Indochina infected RBC osmotic lysis, higher = more signal, called active from +8 up or from −8 down.
Assay [14] can be described thus: PSAC antagonists in infected red cells, primary screen, cell-based, P. falciparum Indochina, OD700, 2 h (AID 1155).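 Further: lysis reports solute entry through the parasite surface anion channel PSAC; channel blockers reduce lysis of infected cells.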 The settings on record: P. falciparum Indochina infected erythrocytes, osmotic lysis OD700; higher = more signal, called active from +8 up or from −8 down.
Assay [15] is described as follows: osmotic lysis modulators in infected erythrocytes, primary screen, PSAC antagonist project, cell-based, P. falciparum Indochina, OD700, 3 h (AID 1156). The following applies: higher = more signal, called active from +8 up or from −8 down.
The nature of assay [16]: PSAC antagonists in infected red cells, primary screen, cell-based, P. falciparum Indochina, OD700, 18 h (AID 1157). The following applies: P. falciparum Indochina infected erythrocytes, osmotic lysis OD700, 18 h; higher = more signal, called active from +8 up or from −8 down.
Assay [17] is described as follows: modulators of S6 phosphorylation in cells, primary screen, cell-based, A549, cytoblot, luminescence, serum-stimulated (AID 1158).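 Further: serum-stimulated A549 lung adenocarcinoma cells; signal is phosphorylated S6 detected by cytoblot immunostaining with HRP secondary.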 The following applies: A549 phospho-S6 cytoblot, 5 h, higher = more signal.
The target in assay [18] is NADPH oxidase 2 (Homo sapiens) (UniProt P04839). Put plainly: NOX2-dependent H2O2 signal modulators, primary screen, NOX inhibitor project, cell-based, HEK293-NOX2, PMA-stimulated, Amplex Red fluorescence (AID 1159). Further: test concentration not given here. The settings on record: 45 min, higher = more signal, called active from +8 up or from −8 down.
NADPH oxidase 2 (Homo sapiens), sequence (P04839 whole entry, looked up): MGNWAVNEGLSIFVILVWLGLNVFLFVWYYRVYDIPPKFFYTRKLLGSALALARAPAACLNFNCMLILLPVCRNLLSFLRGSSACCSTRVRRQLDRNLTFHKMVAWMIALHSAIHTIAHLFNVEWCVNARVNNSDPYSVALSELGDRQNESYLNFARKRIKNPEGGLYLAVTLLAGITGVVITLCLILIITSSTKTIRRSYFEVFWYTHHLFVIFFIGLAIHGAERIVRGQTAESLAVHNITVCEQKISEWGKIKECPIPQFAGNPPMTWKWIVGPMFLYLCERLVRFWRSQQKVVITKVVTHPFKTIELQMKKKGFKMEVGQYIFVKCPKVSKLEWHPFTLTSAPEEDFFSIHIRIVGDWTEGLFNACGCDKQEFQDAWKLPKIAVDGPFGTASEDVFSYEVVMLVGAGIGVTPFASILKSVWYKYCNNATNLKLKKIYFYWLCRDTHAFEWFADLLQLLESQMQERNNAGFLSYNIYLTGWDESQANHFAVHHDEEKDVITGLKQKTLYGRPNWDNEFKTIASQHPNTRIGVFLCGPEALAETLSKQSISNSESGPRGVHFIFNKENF
Assay [19] concerns the target NADPH oxidase 4 (Homo sapiens) (UniProt Q9NPH5). Put plainly: NOX4-dependent H2O2 signal modulators, primary screen, NOX inhibitor project, cell-based, HEK293-NOX4, tetracycline-induced, Amplex Red fluorescence (AID 1160). The following applies: 45 min, higher = more signal, called active from +8 up or from −8 down.
The target in assay [20] is NADPH oxidase 5 (Homo sapiens) (UniProt Q96PH1). Kind of assay: NOX5-dependent H2O2 signal modulators, primary screen, NOX inhibitor project, cell-based, HEK293-NOX5, Amplex Red fluorescence (AID 1161). The settings on record: HEK293-NOX5, ionomycin, 45 min, higher = more signal.
NADPH oxidase 5 (Homo sapiens), sequence (Q96PH1 whole entry, looked up): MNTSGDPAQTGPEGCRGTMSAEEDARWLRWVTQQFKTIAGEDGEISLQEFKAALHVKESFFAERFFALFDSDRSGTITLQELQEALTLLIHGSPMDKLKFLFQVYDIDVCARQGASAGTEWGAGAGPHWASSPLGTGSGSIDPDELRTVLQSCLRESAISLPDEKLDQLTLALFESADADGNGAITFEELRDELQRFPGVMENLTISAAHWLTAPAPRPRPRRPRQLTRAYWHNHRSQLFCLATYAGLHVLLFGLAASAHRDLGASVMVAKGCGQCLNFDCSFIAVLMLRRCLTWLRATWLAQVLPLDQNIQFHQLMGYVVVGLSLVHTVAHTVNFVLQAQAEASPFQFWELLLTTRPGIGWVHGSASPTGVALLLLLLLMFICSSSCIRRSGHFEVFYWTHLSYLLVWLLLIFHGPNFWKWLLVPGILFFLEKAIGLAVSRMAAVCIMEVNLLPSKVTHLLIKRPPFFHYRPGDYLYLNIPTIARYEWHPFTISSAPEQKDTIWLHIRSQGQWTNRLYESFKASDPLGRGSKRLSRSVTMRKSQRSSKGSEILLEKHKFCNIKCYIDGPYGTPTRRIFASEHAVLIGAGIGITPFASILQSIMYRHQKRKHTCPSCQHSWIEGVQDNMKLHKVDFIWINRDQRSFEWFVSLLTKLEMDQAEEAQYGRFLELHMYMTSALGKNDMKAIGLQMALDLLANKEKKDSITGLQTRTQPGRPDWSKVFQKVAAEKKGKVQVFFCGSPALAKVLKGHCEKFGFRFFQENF

NADPH oxidase 4 (Homo sapiens), sequence (Q9NPH5 whole entry, looked up): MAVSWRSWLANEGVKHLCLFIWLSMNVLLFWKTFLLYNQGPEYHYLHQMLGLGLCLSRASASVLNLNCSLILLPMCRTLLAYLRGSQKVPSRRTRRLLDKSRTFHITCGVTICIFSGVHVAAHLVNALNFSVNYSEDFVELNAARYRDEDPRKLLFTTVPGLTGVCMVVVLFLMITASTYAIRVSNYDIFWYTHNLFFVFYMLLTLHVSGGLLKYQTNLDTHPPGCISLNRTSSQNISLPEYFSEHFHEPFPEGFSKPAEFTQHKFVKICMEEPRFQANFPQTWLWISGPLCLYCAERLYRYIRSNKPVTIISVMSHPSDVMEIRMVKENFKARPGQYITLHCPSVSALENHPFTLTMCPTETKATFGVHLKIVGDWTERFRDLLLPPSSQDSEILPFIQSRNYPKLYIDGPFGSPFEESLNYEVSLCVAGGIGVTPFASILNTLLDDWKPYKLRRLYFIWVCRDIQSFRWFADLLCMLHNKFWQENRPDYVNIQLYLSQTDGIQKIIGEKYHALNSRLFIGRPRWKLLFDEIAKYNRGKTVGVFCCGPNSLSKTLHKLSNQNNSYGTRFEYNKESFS
Streptavidin (Streptomyces avidinii), sequence (P22629 whole entry, looked up): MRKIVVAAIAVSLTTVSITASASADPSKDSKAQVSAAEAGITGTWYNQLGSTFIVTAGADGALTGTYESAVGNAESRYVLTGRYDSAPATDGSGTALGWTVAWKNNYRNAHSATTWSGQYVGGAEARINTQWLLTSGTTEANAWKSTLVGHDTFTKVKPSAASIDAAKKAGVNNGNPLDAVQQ
Torsin-1A (Homo sapiens), sequence (O14656 whole entry, looked up): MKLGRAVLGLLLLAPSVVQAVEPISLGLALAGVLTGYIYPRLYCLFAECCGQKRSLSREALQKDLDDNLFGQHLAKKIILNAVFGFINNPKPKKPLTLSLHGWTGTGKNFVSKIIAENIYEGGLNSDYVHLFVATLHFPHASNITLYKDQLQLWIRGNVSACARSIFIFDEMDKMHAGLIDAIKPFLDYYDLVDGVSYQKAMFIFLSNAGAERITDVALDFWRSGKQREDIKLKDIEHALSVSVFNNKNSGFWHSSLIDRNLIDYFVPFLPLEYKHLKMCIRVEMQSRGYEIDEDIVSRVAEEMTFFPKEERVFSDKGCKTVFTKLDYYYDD

`O=C1O[C@@H](c2ccccc2)[C@@H](c2ccccc2)N2[C@@H](c3ccc(OCCO)cc3)[C@]3(C(=O)Nc4ccc(C#CCCO)cc43)[C@@H](C(=O)O)[C@H]12`: the composite z-score amounted to 0.529 in [1]; 1.84 in [6]; 1.34 in assay [7]; 0.892 in [8]; 0.203 in assay [9]; 0.688 in [10]. This compound also showed a composite z-score in [12] of 1.31. In addition, the z-score in assay [2] is -0.579 (inactive); in [3] it was -0.155 (inactive); in [4] it was -0.761 (inactive); in assay [5] it was -0.0408 (inactive); in assay [11] it was 0.624 (inactive); in assay [13], 1.93 (inactive). For the same compound, the z-score in [14] is -0.0017 (inactive); in [15], 0.88 (inactive); in assay [16], -0.097 (inactive); in [17], -0.197; in assay [18] it was 2.08 (inactive); in [19] it was 0.716 (inactive). For the same compound, the z-score in assay [20] was found to be 1.1.

With `[N-]=[N+]=Nc1ccccc1C[C@@]1(C(=O)NCC(O)CO)N=C(c2ccc(OCCCO)cc2)O[C@@H]1c1ccccc1` (stereo not given in full), the composite z-score in assay [1] is 0.674; in assay [6], 1.45; in [7], 0.0047; in [8], 0.744; in assay [9], 0.944; in assay [10] it was -0.538. In [12], the composite z-score was found to be 0.102. In addition, the z-score in [2] is -3.5 (inactive); in [3] it was 0.557 (inactive); in [4], -0.16 (inactive); in assay [5], -0.57 (inactive); in assay [11], 0.445 (inactive); in assay [13], 26.6 (active). In addition, the z-score in assay [14] was 14.1 (active); in [15] it was 2.05 (inactive); in assay [16], 1.87 (inactive); in assay [17], 0.122; in [18], 2.51 (inactive); in assay [19], 0.662 (inactive). Also, the z-score in [20] was -0.946.

Turning to `C=CCC(OC(C)=O)[C@@H]1[C@@H](N(Cc2ccc(-c3cccc(C(F)(F)F)c3)o2)C(=O)Cc2ccc(F)cc2)c2cc(OCCCO)ccc2N1C(=O)Cc1ccc2ccccc2c1` (stereo not given in full), the composite z-score in [1] is -0.268; in assay [6] it was -0.426; in assay [7], -0.114; in [8], -0.761; in assay [9], -0.673; in assay [10] it was 0.404. Moreover, in assay [12], the composite z-score amounted to 0.0919. The z-score was -0.229 (inactive) in [2]; -1.1 (inactive) in assay [3]; -0.374 (inactive) in assay [4]; 0.767 (inactive) in [5]; -0.985 (inactive) in assay [11]; 1.1 (inactive) in assay [13]. Further, the z-score in [14] was 0.135 (inactive); in [15], -0.554 (inactive); in [16], -0.135 (inactive); in [17], -0.37; in [18], -1.03 (inactive); in assay [19] it was 0.896 (inactive). The same compound gave a z-score in assay [20] of 0.736.

On to `C=C(CCCC)C(=O)CC[C@@H](OC(=O)c1ccccc1-c1ccccc1C(=O)O)c1ccccc1OCCO`, for which the composite z-score was 0.0726 in [1]; -0.34 in assay [6]; -0.157 in assay [7]; 1.21 in assay [8]; 0.818 in assay [9]; 1.56 in assay [10]. The same compound registered a composite z-score in [12] of -0.0003. Besides, the z-score in [2] was -1.62 (inactive); in [3], -0.131 (inactive); in assay [4], 6.69 (inactive); in [5], 2.06 (inactive); in [11], 0.414 (inactive); in assay [13] it was 6.1 (inactive). Besides, the z-score was 0.148 (inactive) in assay [14]; -0.138 (inactive) in assay [15]; -1.14 (inactive) in assay [16]; 0.332 in assay [17]; 1.78 (inactive) in assay [18]; 0.0357 (inactive) in assay [19]. For the same compound, the z-score in assay [20] is -1.39.
